Data taken from PubChem BioAssay AID2289 (National Center for Advancing Translational Sciences (NCATS), 2010).
The campaign covered roughly 340,000 compounds. About 3,300 (0.97%) were called active. Roughly 9% stayed inconclusive and do not appear here. Calls come from the whole dose curve; as a rule, active = well fitted inhibition curve with a large enough effect; inconclusive = small, poorly fitted or top-dose-only effect, or effect the other way; inactive = flat fitted curve, though single readings scatter. The list shows a part of the results.

Assay: qHTS Assay for Modulators of miRNAs and/or Inhibitors of miR-21; note: nearly all actives have a fitted effect of over 55% in size
Conditions: HeLa miR-21-FLuc reporter, luciferase luminescence, 48 h; actives lower the signal
Method in brief: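 Luminescence from a firefly luciferase reporter carrying a miR-21 binding site downstream, stably expressed under a CMV promoter in HeLa cells that make miR-21 endogenously, reports miRNA modulation after 48 h compound exposure up to approximately 40uM final.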
Potency is the fitted concentration of half-maximal effect.

Potency, active:
Cc1cccc(-n2cnc3cc(C(=O)N4CCCCC4)ccc32)c1 9.27 µM
Cc1ccccc1NC(=O)c1ccc2ccccc2c1 5.21 µM
COc1cccc(-c2nc(=S)c3c(o2)CCCC3)c1 1.85 µM
Clc1ccc(-c2nnc(N3CCOCC3)o2)cc1 18.5 µM
CCOC(=O)c1sc(-c2ccc(OC)cc2)cc1N 0.927 µM
O=c1oc2cc(O)ccc2cc1-c1ccccc1 13.1 µM
O=C(/C=C/c1ccc(F)cc1)NCCC1=CCCCC1 7.36 µM
C#CCn1c(COc2ccccc2C)nc2ccccc21 5.85 µM
CN(C)c1ncnc2sc(-c3ccccc3)cc12 14.7 µM
CCOc1ccc(N=Nc2c(N)[nH][nH]c2=O)cc1 2.93 µM
COc1ccc(C(=O)OCc2csc(C)n2)c(O)c1 7.36 µM
COc1ccc2c(c1)CC/C(=C\c1ccc(C)o1)C2=O 2.93 µM
CC(C)Nc1cc(C(C)(C)C)nc2c(-c3ccccc3)cnn12 6.56 µM
COc1ccc(/C(C)=N/Nc2cccc(C(=O)O)c2)cc1OC 10.4 µM
COc1ccc(NC(=O)CSc2nnc(NC(=O)Nc3ccc(OC)cc3)s2)cc1 0.826 µM
CCC(=O)Nc1ccc2c(c1)ncn2-c1ccc(C)cc1 5.21 µM
Cn1c(SCc2c(F)cccc2Cl)nnc1-c1cccs1 6.56 µM
COCCCNc1oc(/C=C/c2ccccc2)nc1C#N 0.464 µM
Cc1cc(CC(C)C)n(-c2nc3ccccc3c(=O)n2OCC(=O)N(C)C)n1 18.5 µM
Cc1ccc(-c2nnc(/C=C/c3ccccc3)o2)cc1 0.329 µM
O=C(Cn1cnc2ccccc2c1=O)c1ccc(Cl)cc1 7.36 µM
COc1cc(C)ccc1OCCCOc1ccccc1Br 14.7 µM
COc1ccc(OC)c(/C=N/N(C)c2ccccc2)c1 6.56 µM
C(=C\c1nc(-c2ccccc2)no1)/c1ccccc1 1.04 µM
Cc1ccc(-c2nnc3ccccc3c2C(=O)Nc2ccc(F)cc2)cc1 6.56 µM
CC(C)(C)c1ccc(/C=C/C(=O)Nc2nncs2)cc1 0.369 µM
Clc1ccccc1/C=C/c1nc(-c2cccnc2)no1 0.656 µM
Cc1ccc(-c2cc(=O)c3cc(Cl)ccc3[nH]2)cc1 0.369 µM
CCCCn1cnc2sc(-c3ccccc3)cc2c1=O 1.31 µM
O=C(OCc1ccccc1)N1CCc2ccccc21 1.17 µM
COc1ccc2oc(C(=O)NC(C)(C)C)c(C)c2c1 3.69 µM
Cc1cc(C(=O)Nc2cnc3ccccc3c2)ccc1[N+](=O)[O-] 0.736 µM
Cc1cc(C)c(C#N)c(SCC(=O)Nc2ccc3c(c2)OCO3)n1 3.29 µM
O=C(Nc1ncccc1Cl)C1COc2ccccc2O1 (stereo not drawn) 4.65 µM
S=C(NNC(=S)Nc1ccccc1)Nc1ccccc1 6.56 µM
C(=N\N=C\c1cccs1)/c1cccs1 5.21 µM
Fc1cccc(/C=N/NC(=S)Nc2ccccc2Cl)c1 4.65 µM
Cc1ccc(OCC(=O)Nc2ccccc2[N+](=O)[O-])c(Br)c1 1.31 µM
CCn1cnc2cc(NCc3ccc(C)cc3)ccc21 5.21 µM
CCc1ccc(CNc2ccc3c(c2)ncn3CC)cc1 5.21 µM
COc1ccc(OCC(=O)Nc2ccc(-c3nc4cc(C)c(C)cc4o3)cc2)cc1 0.131 µM
O=C(O)c1cc(N/N=C/c2ccc(-c3ccc(F)cc3)o2)ccc1Cl 16.5 µM
COc1ccccc1/C=C/C=N/Nc1cccc(C(=O)O)c1 0.185 µM
O=C1c2ccccc2-c2nc3ccccc3cc21 1.47 µM
COc1ccc(NC(=O)c2ccc(-c3ccccc3Cl)o2)cc1 7.36 µM
COc1ccc2c(c1)CCC/C2=N\NC(=O)c1ccoc1C 2.93 µM
COc1cccc(-n2nnc(-c3nc(-c4cccs4)no3)c2N)c1 1.04 µM
Cc1ccc2c(c1)c1ncnc(N3CCOCC3)c1n2C 13.1 µM
CCn1c(O)c(/C=C2\C=Nc3ccccc32)sc1=O 1.17 µM
C/C(=N/NC(=O)c1ccc(C)s1)c1ccncc1 16.5 µM
Nc1c(Br)cc2oc(-c3ccccc3)nc2c1Br 2.07 µM
Cc1ccc(-c2ccc(/C=N/O)o2)cc1[N+](=O)[O-] 16.5 µM
O=C(NCc1csc(-c2cccs2)n1)C1CCCCC1 5.21 µM
O=C(Nc1ccc(F)cc1)c1c(Cl)nc2ccccn12 16.5 µM
Cc1cccc(N/N=C/c2ccccc2O)c1 10.4 µM
COc1ccc(-c2nc3c4ccccc4ccn3c2CN2CCOCC2)cc1OC 6.56 µM
Cc1cc(C(=O)NNC(=S)Nc2ccccc2C)cs1 1.65 µM
OC[C@H]1O[C@@H](n2cnc3c(Nc4ccccc4)ncnc32)[C@H](O)[C@@H]1O 3.69 µM
O=C1c2ccccc2C(=O)c2cc(NC(=O)C3CC3)ccc21 0.736 µM
COc1ccc(-c2nnc(-c3ccc(F)cc3)o2)cc1 1.04 µM
Cc1cccc2nc(CSc3nc4ccccc4o3)cn12 18.5 µM
Cc1ccc(COc2ccc3c(c2)OCO3)cc1 3.69 µM
COc1ccccc1NC(=O)c1ccc2nsnc2c1 7.36 µM
Clc1ccc(-n2ncc3c(N4CCCC4)ncnc32)cc1 0.0656 µM
Cc1ccc(NC(=O)C2CCCN(c3ncccn3)C2)cc1C (stereo not drawn) 14.7 µM
C/C(=N\Nc1ccc([N+](=O)[O-])cc1)c1ccco1 3.69 µM
COCc1cc(C)nc2sc(C(=O)Nc3ccccc3F)c(N)c12 18.5 µM
CCCCNC(=S)Nc1ccc(-c2nc3ccc(C)cc3s2)cc1 0.826 µM
COc1ccccc1-c1nn2c(-c3ccco3)nnc2s1 4.65 µM
Cc1ccc2oc(C(=O)Nc3nonc3C)c(C)c2c1 4.65 µM
CCC(N=c1cc(-c2ccc(OC)cc2)oc2ccc(C)cc12)C(=O)O (stereo not drawn) 0.293 µM
CCCC(=O)Nc1cc2nn(-c3ccccc3)nc2cc1C 0.369 µM
CC/C(=N/NC(=O)c1ccccc1)c1ccc(OCCN2CCOCC2)cc1 2.93 µM
Cc1nc2ccc(NC(=O)c3ccco3)cc2s1 7.36 µM
Cc1ccc(NC(=S)c2ccccc2)cc1 4.14 µM
Nc1cc(N)nc(SCCOc2ccccc2)n1 11.7 µM
Oc1c(C2=NCCNC(C(F)(F)F)=C2)ccc2ccccc12 2.07 µM
CCOc1ncccc1C(=O)OCC(=O)c1cc(C)n(Cc2ccco2)c1C 2.07 µM
Cc1ccc(Nc2ncnc3sc(C)c(C)c23)cc1 14.7 µM
CNc1ccccc(-c2ccc3cc4c(cc3n2)OCO4)c1=O 2.61 µM
Brc1c(CSc2nc3ccccc3s2)nc2ncccn12 3.29 µM
Cc1ccc(OCc2cn3cccnc3n2)cc1 2.07 µM
CN(C)Cc1c(-c2ccc(Cl)cc2)nc2ccccn12 6.56 µM
CCC(C)(C)c1ccc2c(c1)C(=O)c1ccccc1C2=O 1.65 µM
Cc1ccnc(NC(=O)c2cc3ccccc3oc2=O)c1 0.414 µM
C/C(=N\Nc1nncc2ccccc12)c1cccc(OC(F)F)c1 0.414 µM
O=C(O)c1cccc(NC(=S)N/N=C/c2ccccc2OCc2ccc(Br)cc2)c1 11.7 µM
CC(=O)c1ccc2c(c1)Cc1cc(C(C)=O)ccc1-2 1.85 µM
COc1ccc(C2=NN(C(=O)c3ccccc3C(=O)O)C(c3ccccc3O)C2)cc1 (stereo not drawn) 5.85 µM
CNc1cccc2c1C(=O)c1ccccc1C2=O 11.7 µM
N=C1C(c2nc3ccccc3[nH]2)=C(O)CN1c1ccc(F)cc1 14.7 µM
CC(=O)Nc1ccc(-c2nc3ccc(NC(C)=O)cc3o2)cc1 3.69 µM
C[C@H](NS(=O)(=O)c1ccc(Cl)cc1)C(=O)OCC(=O)NC(=O)Nc1ccc2c(c1)OCCO2 13.1 µM
Cc1ccc(NC(=O)c2sc3nc(N)c(C#N)cc3c2N)cc1 5.85 µM
C/C(=N\NC(=O)c1sccc1C)c1ccncc1 2.93 µM
CCC(=O)NC(=S)Nc1ccc(-c2nc3ccccc3s2)cc1 0.293 µM
Cc1ccc2nc(-c3ccc(NC(=S)NC(=O)C(C)C)cc3)sc2c1 0.927 µM
C/C(=N\NC(=O)c1sccc1C)c1cccnc1 4.14 µM
CCc1c(C)sc(NC(=O)c2ccco2)c1C#N 11.7 µM
COc1ccc(CNc2nc3ccccc3n2C)c(O)c1 1.17 µM
CC1CCN(C(=O)c2cc3c(=O)n4ccccc4nc3s2)CC1 14.7 µM
COc1ccccc1C1N=C(c2ccccc2C)NO1 (stereo not drawn) 7.36 µM
O=C(CCCn1c(=O)c2cccn2c2ccccc21)NCCc1ccc(Cl)cc1 1.47 µM
COc1ccc(Cl)cc1C(=O)Nc1ccc2oc(-c3ccc(C(C)(C)C)cc3)nc2c1 4.65 µM
O=C(Nc1ccccc1O)c1cc2cc(Br)ccc2oc1=O 0.521 µM
CCCNC(=O)c1cc(-c2ccco2)on1 3.69 µM
CC(=O)Nc1nnc(COc2ccc(Cl)cc2)s1 3.29 µM
COc1cc(Cl)c(C)cc1NC(=O)c1cccc(OC)c1OC 5.21 µM
